Shown are actives, neighbours in structure and some others; about 2.4% of the full set was active somewhere.
D2 ag-1 = HTS Assay for Allosteric Agonists of the Human D2 Dopamine Receptor: Primary Screen for Agonists; activation, % at 2 µM; AID 485358, 2010; HEK293 T-REx D2 cells, calcium flux agonist mode; hit rate 0.53% among 340,000; D(2) dopamine receptor (Homo sapiens), P14416;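 active = activation over 3 SD above normal in the single-dose calcium agonist read, cut at about 30% in these data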; also: 0% is about no effect
Target sequence (P14416 whole entry, looked up): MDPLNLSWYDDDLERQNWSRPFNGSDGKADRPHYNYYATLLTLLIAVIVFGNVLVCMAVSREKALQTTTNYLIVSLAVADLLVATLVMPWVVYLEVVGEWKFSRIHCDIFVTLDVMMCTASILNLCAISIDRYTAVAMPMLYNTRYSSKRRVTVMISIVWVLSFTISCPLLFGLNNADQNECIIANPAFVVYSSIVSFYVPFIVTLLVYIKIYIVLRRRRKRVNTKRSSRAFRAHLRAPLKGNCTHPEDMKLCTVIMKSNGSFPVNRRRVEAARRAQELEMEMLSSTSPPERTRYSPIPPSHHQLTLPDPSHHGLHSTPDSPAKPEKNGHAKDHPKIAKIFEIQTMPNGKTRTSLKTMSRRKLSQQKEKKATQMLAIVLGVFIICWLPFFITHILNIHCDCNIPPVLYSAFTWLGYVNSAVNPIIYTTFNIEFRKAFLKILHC
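HEK293 Trex D2 cells, tetracycline-induced, o/n 30 C 5% CO2; no-wash Ca dye, RT 30–90 min; 10-cycle baseline, 23 nl cpd added, kinetic Ca read 180 s; agonist hits = positive Ca response.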
D2 PAM-1 = Beta-Arrestin HTS for Positive Allosteric Modulators of the Human D2 Dopamine Receptor: Potentiators; hit rate 0.23% among 360,000; DiscoveRx D2 beta-arrestin cells, luminescence, 90 min; 100% = 57 uM dopamine signal; D(2) dopamine receptor (Homo sapiens), P14416; potentiation, % (test concentration not listed); AID 624464, 2012; in the data active = potentiation above about 50%
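PathHunter beta-arrestin assay in DiscoveRx D2 cells. Compounds were added with an EC20 of dopamine (50 nM final) for 90 min at 37 deg C. Luminescence was read 1 h after detection reagent, with 57 uM dopamine as the EC100 control.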
D2 ag-2 = Beta-Arrestin HTS for Positive Allosteric Modulators of the Human D2 Dopamine Receptor: Agonists; DiscoveRx PathHunter D2 beta-arrestin, luminescence, 90 min; 100% = 57 uM dopamine signal; activation, % (concentration not given with the values); hit rate 0.084% among 360,000; in the data active = activation above about 40%
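DiscoveRx PathHunter D2 beta-arrestin cells (2,100/well) attached overnight, then compound-stimulated 90 min at 37 C in HBSS/10 mM HEPES/0.1% Tween-20 buffer; beta-galactosidase complementation read by luminescence after 1 h at ambient temperature. Dopamine 57 uM final (EC100) as control.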
D2 antag = HTS Assay for Allosteric Antagonists of the Human D2 Dopamine Receptor: Primary Screen for Antagonists | D(2) dopamine receptor (Homo sapiens), P14416 | hit rate 2% among 340,000 | AID 485344, 2010 | HEK293 TREx D2 cells, calcium flux, dopamine EC80 | inhibition, % at 10 µM; in the data active = inhibition above about 30%; inactive = below that, where a call was filed; also: 0% is about no effect
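Calcium mobilization kinetics were recorded at 1 s intervals in tetracycline-induced HEK293 T-REx D2 cells, first for 180 s after compound addition and then 180 s after EC80 dopamine.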
D2 PAM-2 = HTS Assay for Positive Allosteric Modulators of the Human D2 Dopamine Receptor: Primary Screen for Potentiators; D(2) dopamine receptor (Homo sapiens), P14416; HEK293 T-REx D2, calcium flux, EC20 dopamine potentiation; potentiation, % at 10 µM; hit rate 0.34% among 340,000;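 active = potentiation over 3 SD above the plate norm, cut at about 30% in these data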; also: 0% is about no effect
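Primary screen. Calcium kinetics in induced HEK293 T-REx D2 cells: compound pre-addition 180 s, EC20 dopamine, 180 s more.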
Active calls of the source: *; ? = inconclusive; / = no result given.

SMILES	D2 ag-1	D2 PAM-1	D2 ag-2	D2 antag	D2 PAM-2
CSc1nsc(SCC(=O)Nc2ccc(C(C)=O)cc2)n1	0	-8	0	-18	7
NC(=S)N=Nc1c(O)n(Cc2ccc(Br)cc2)c2ccccc12	0	52*	-2	1	-3
COc1ccc(-c2cc(C(F)(F)F)nc(N3CCN(C)CC3)n2)cc1	0	-39	-2	39*	-18
O=C(OC(c1ccccc1)c1nccc2ccccc12)c1cc([N+](=O)[O-])cc([N+](=O)[O-])c1 (stereo unspecified)	-1	81*	?	3	11
CNCCCN1c2ccccc2CCc2ccccc21	2	-28	-1	39*	-23
COc1ccc(C(=O)NCC(c2ccc(N(C)C)cc2)N2CCc3ccccc32)cc1 (stereo unspecified)	-4	/	/	/	8
Cc1ccc(C)c(NC(=O)CSc2ccc(S(=O)(=O)N3CCCC3)cn2)c1	0	-8	3	39*	-11
Cc1ccc(CSCCNC(=O)CSCc2ccc([N+](=O)[O-])cc2)cc1	-3	-15	0	32*	-9
Oc1ccc(/C=N/Nc2ccc(Cl)nn2)c(O)c1O	1	15	50*	6	-6
Cc1cc(Br)ccc1OCCCCN1CCC(C)CC1	1	-37	-3	35*	-13
Cc1ccc(S(=O)(=O)NCC(=O)Nc2cccc([N+](=O)[O-])c2)cc1	-1	-9	1	-12	5
COc1ccc(C(CNC(=O)C(C)(C)Oc2ccc(Cl)cc2)N2CCCCC2)cc1 (stereo unspecified)	-1	-45	-3	86*	-30
CC(CN)(NS(=O)(=O)c1ccccc1)c1ccccc1 (stereo unspecified)	/	-29	-1	/	/
O=C(N/N=C/c1ccc(OC(F)F)cc1)c1ccc(Br)cc1	-1	-31	0	31*	-20
c1c(C2CCCCC2)n[nH]c1CN1CCCCC1	0	-42	-1	40*	-22
COc1cc(NC(=O)N2CCc3nc(Nc4cc(Cl)cc(Cl)c4)ncc3C2)cc(OC)c1OC	/	-2	4	/	/
CCN1CCc2nc(NC(=O)c3ccccc3)sc2C1	1	7	-4	-25	15
O=c1cc(CN2CCN(Cc3ccccc3)CC2)c2ccc(O)cc2o1	-1	-24	-5	4	-19
CC1=C/C(=N\OS(=O)(=O)c2ccccc2)C(C)=CC1=O	1	79*	?	-6	5
O=C(COC(=O)c1cnccn1)N=c1sccn1Cc1ccccc1Cl	-1	-7	-4	27	-2
COc1cccc(Cc2nc3ccccc3nc2SCC(=O)N2CCCc3ccccc32)c1	27	/	/	/	12
COc1cc(Cn2c3ccc(NC(=O)NCCc4ccccc4)cc3c(=O)n2C)ccc1F	/	15	?	/	/
COc1cc(OC)c(NC(=O)Cn2c(=O)c(C(F)(F)F)nc3ccccc32)cc1Cl	0	/	/	/	-4
Cc1cccc(C(=O)OCc2cc(=O)n3nc(C4CC4)sc3n2)c1	0	/	/	/	16
C/C(CCc1ccccc1)=N\NC(=S)NCCc1ccccc1	-1	-6	3	-7	31*
SMILES	D2 ag-1	D2 PAM-1	D2 ag-2	D2 antag	D2 PAM-2
Cn1c(=O)c2c(nc(N/N=C/c3cccs3)n2C)n(C)c1=O	0	3	2	-4	6
CCOc1cccc2cc(-c3nc4sc5c(c4c(=O)[nH]3)CCC(C)C5)c(=O)oc12 (stereo unspecified)	0	/	/	/	-2
OC(COc1ccc(Cl)cc1)CN1CCN(c2ccccn2)CC1 (stereo unspecified)	/	-10	8	/	/
Nn1c(SCC(=O)Nc2ccc3c(c2)OCO3)nnc1C1CCCCC1	-1	0	-4	31*	7
Cc1cc(C)cc(OCC(=O)N2CCC(c3nc4ccccc4o3)CC2)c1	-2	/	/	/	13
COc1ccc2c(c1)-c1nc(/N=C/c3ccc(O)cc3)sc1CC2	-1	-15	3	45*	-6
CCOc1ccc(/C=C2\CCC(C3CCCC3)C2=O)cc1 (stereo unspecified)	-1	0	2	37*	-3
COc1cc(NC(=O)CC(C)S(=O)(=O)c2ccc3c(c2)CCN3C(C)=O)cc(OC)c1OC (stereo unspecified)	0	/	/	/	-6
COC(=O)c1ccccc1NC(=O)CSc1nc2sc3c(c2c(=O)[nH]1)CCCC3	-2	/	/	/	-7
O=C(c1ccco1)N1CCN=C1SCc1ccccc1Cl	1	-7	-1	-30	-3
c1ccc(-c2nc3nonc3nc2-c2ccccc2)cc1	1	74*	?	41*	12
Cc1ccc2[nH]cc(C(c3ccccc3)c3cccs3)c2c1 (stereo unspecified)	-1	/	/	/	-4
COc1ccccc1CNCC(O)Cn1c2ccccc2c2ccccc21 (stereo unspecified)	3	-2	1	42*	5
Cn1cccc1-c1cc(C(=O)N/N=C/c2ccc(Cl)cc2)[nH]n1	-1	-8	3	35*	-20
COc1ccc(NC(=O)C2(C)Cc3c(-c4cccc(C(F)(F)F)c4)ccnc3O2)cn1 (stereo unspecified)	/	-12	-1	/	/
C=CCn1c(SCC(=O)Nc2ccc(C(=O)OCC)cc2)nnc1-c1sc(N)nc1C	1	23	-9	31*	0
C=CCN(CC=C)C(=O)Cc1ccc(F)cc1	0	-4	0	31*	-4
CC1CCC(=NNC(=O)Cc2ccccc2)CC1 (stereo unspecified)	0	9	1	43*	-10
Cc1ccccc1NC(=O)CSC1=C(C#N)C(c2ccsc2)CC(=O)N1 (stereo unspecified)	1	0	-2	37*	-1
COc1ccc(-n2nc(C(N)=O)c(O)cc2=O)cc1	1	-3	3	32*	-5

Assay outcomes: PubChem BioAssay, National Center for Advancing Translational Sciences (NCATS)
